Assay outcomes from PubChem.
BJeLR lethal: MLPCN primary cell-based screen for lethality selective to Ras in HRASV12 cells; inhibition, % (no concentration beside the values); BJeLR (HRASV12) viability, CellTiter-Glo ATP luminescence, 48 h; AID 1554, 2009; 300,000 tested, 0.17% active; in the data active = inhibition above about 50%
ugtP null kill: growth inhibition of ugtP-null S. aureus, primary screen, RN4220 ugtP deletion, OD600 | 16 h | growth inhibition, % (concentration not given with the values) | 330,000 tested, 0.54% active | AID 1259309, 2017; in the data active = growth inhibition above about 68%;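 note: plate controls were untreated wells for no effect and antibiotic for full effect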
PrPC TRFRET: inhibitors of human cell surface prion protein PrPC, primary screen, cell-based, TR-FRET; Major prion protein (Homo sapiens), P04156; TR-FRET read-out; inhibition, % at 13.8 µM; 370,000 tested, 0.43% active; in the data active = inhibition above about 24%; note: 0% = median of the test wells and 100% = reference compound wells
Sa RN4220 lethal: growth inhibition of S. aureus RN4220, primary screen, OD600 | 16 h | inhibition, % (test concentration not listed) | 330,000 tested, 0.33% active; in the data active = inhibition above about 85%;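 note: plate controls were untreated cells for no effect and reference antibiotic for full effect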
An asterisk follows results filed as active; / = not tested or not shown; + = active, no number. Hits are enriched below; roughly 0.95% of the tested compounds scored in any of these assays.

SMILES	BJeLR lethal	ugtP null kill	PrPC TRFRET	Sa RN4220 lethal
C[C@]12CC[C@H](O)CC1=CCC1C2CC[C@@]2(C)C1CC[C@@H]2OCc1ccccc1 (some centres not stated)	/	11	2	-2
Cc1cccc(Cl)c1NC(=O)N1CCCN(c2nc3ccc(Cl)cc3s2)CC1	2	-7	5	1
Cn1c(CC(=O)Nc2ccc(Cl)c(Cl)c2)n[nH]c1=S	/	2	-3	4
N#Cc1ccc(-c2cccs2)nc1SCc1cccnc1	51*	-6	15	3
O=c1c2ccccc2sn1-c1ccccc1	-3	94*	1	84
Cc1ccc(C=NNC(=O)CCSc2ccccc2)cc1	/	-4	/	-8
Cc1ccccc1C=CC(=O)c1ccc([N+](=O)[O-])o1	/	101*	/	33
O=C1c2cc(CO)cc(O)c2C(=O)c2c(O[C@@H]3OC(CO)[C@@H](O)[C@@H](O)[C@@H]3O)cccc21 (some centres not stated)	-4	-6	-49	4
CC(=O)C(=NNc1ccccc1)Sc1cccc2cccnc12	/	8	/	7
C=CCn1c(O)c(C2=c3ccccc3=NC2=O)c2ccccc21	8	98*	2	97*
C(=Nn1cnnc1)c1cccc(OCCOc2ccccc2)c1	/	-6	/	-1
O=[N+]([O-])c1ccc(N=Nc2c(Cl)cc(O)cc2Cl)cc1	102*	99*	-25	100*
Cc1cc(C)c2c(c1)cc(C)c1nnc(SCC(=O)N3CCCc4ccccc43)n12	-16	96*	-5	11
CC(=O)c1ccc(-n2nncc2C(C)(C)C)cc1	10	-5	-5	-1
CC(C)(C)c1ccc(SC2=C[C@@]3(O)CC[C@@H](O)[C@@](Sc4ccc(C(C)(C)C)cc4)(C2=O)[C@H]3O)cc1	/	/	9	/
CC(Cn1nnc([N+](=O)[O-])n1)=NNC(=O)c1ccc(O)cc1O	/	18	/	-3
CN(C)S(=O)(=O)c1cccc(NC(=S)Nc2cc(Cl)cc(Cl)c2)c1	-2	100*	-4	100*
CC(C)C1OC2c3cccc4cccc(c34)C2N1c1ccccc1 (configuration not stated)	2	90*	-12	-3
COc1ccc(CC2S/C(=N/N=Cc3ccc(O)cc3)NC2=O)cc1 (configuration not stated)	/	8	/	7
COCCNC(=S)NN=C(C)c1cccc(OC)c1	/	1	/	2
CCOc1ccc(NC(=O)c2ccc(NC(=O)c3cn4c5c(c(N6CCN(C)CC6)c(F)cc5c3=O)OCC4C)cc2)cc1 (configuration not stated)	-5	98*	7	98*
COc1cccc(-c2nnc(NC(=O)c3ccc(Cl)s3)o2)c1	3	100*	13	100*
CCCCC(=O)NC(=S)Nc1cc([N+](=O)[O-])ccc1OC	-14	+	-7	82
COc1cc(C#Cc2c(-c3cncn3C)n(C)c3ccc(Br)cc23)cc(OC)c1	/	99*	-5	99*
CCCCN(C)S(=O)(=O)c1ccc(C(=O)Nc2nnc(-c3cccs3)o2)cc1	10	97*	/	104*
SMILES	BJeLR lethal	ugtP null kill	PrPC TRFRET	Sa RN4220 lethal
COc1cccc(C=NNC(=O)c2nnn(-c3nonc3N)c2-c2cccs2)c1	/	17	/	6
C=CCSC(=Nn1cnc2ccccc2c1=O)N(CC)CC	/	-4	/	-13
O=C(N[C@H](Cc1ccccc1)C(=O)NCC1CCCO1)[C@H]1O[C@@H](n2ccc(=O)[nH]c2=O)[C@H](O)[C@@H]1O (some centres not stated)	/	/	5	/
O=C(/C=C/c1ccco1)Nc1cc(Cl)ccc1C(=O)O	-1	16	-7	34
O=C(Oc1c(Cl)cc(Cl)c2cccnc12)c1cccc([N+](=O)[O-])c1	2	97*	/	97*
Cc1cccc(Cc2cnc(N3C(=N)SC(C)C3=O)s2)c1 (configuration not stated)	-1	38	8	90*
Cc1cc(NCCCn2ccnc2)n2nc(C)c(-c3ccccc3)c2n1	8	10	-4	0
Cc1cccc(NS(=O)(=O)c2cc(NC(=O)CC(=O)c3ccc([N+](=O)[O-])cc3)ccc2C)c1	-2	/	/	/
COc1cc(C(=O)Sc2ccc(Cl)cc2)cc(OC)c1OC	8	93*	-7	1
O=C(/C=C\c1ccco1)Nc1cc([N+](=O)[O-])ccc1F	62*	0	-8	3
Cc1c(C(=O)NCc2cccnc2)sc2nc(-c3ccc(F)cc3)cn12	8	-1	12	-12
CCc1ccc[n+](-c2[nH]c(=O)sc2C=N/N=C(\[O-])CCn2c3ccccc3c3ccccc32)c1	/	4	/	4
Cc1cc(C)nc(NC(N)=NC(C)c2ccccc2)n1 (configuration not stated)	9	94*	2	6
Cc1ccc2ccc3cccc4ccc1c2c34	/	100*	-8	-8
Oc1c(N=Nc2ccccn2)ccc2ccccc12	61*	-4	-32	-3
Cc1ccc(NC(=O)C(OC(=O)c2ccc(NC(N)=O)cc2)c2ccccc2)cc1Cl (configuration not stated)	-23	100*	3	101*
CCCCCn1c(=O)c(C(=O)Nc2ccccn2)c(O)c2ccccc21	-15	100*	0	100*
CCN1/C(=C\c2ccc3cc(C)ccc3[n+]2CC)Sc2cc(C)c(C)cc21	38	100*	-15	100*
Cc1cccc(-n2c(/C=C/c3ccc([N+](=O)[O-])o3)nc3ccccc3c2=O)c1	43	99*	-6	69
Cc1nnc(SCC(=O)NNC(=O)COc2ccc(Cl)cc2)s1	5	8	-4	2
CC(C)(C)c1ccc(C(=O)NC(=S)Nc2ccc(N3CCOCC3)cc2)cc1	32	-8	1	-8
CC(=O)/C=C/n1c(=S)oc2ccccc21	71*	1	7	3
O=C(O)C=CC(=O)Nc1ccc(NC(=O)c2ccccc2)c(Cl)c1	/	-4	/	4
Brc1nc(-c2ccccc2)nc(-c2ccccc2)c1Br	51*	2	-1	6
COc1ccccc1C(=O)NNC1=C(C(=O)C(F)(F)F)CCC1	13	99*	1	101*
SMILES	BJeLR lethal	ugtP null kill	PrPC TRFRET	Sa RN4220 lethal
O=C1NCC(c2ccccc2)N(CCC23CC4CC(CC(C4)C2)C3)C1=O (configuration not stated)	/	13	/	2
CC1(C)Cc2ccccc2-c2nnc(SCC(=O)Nc3ccc4c(c3)OCO4)n21	5	33	26*	39
S=C(NNc1ccnc2cc(Cl)ccc12)Nc1ccc(Cl)cc1Cl	14	6	14	90*
O=[N+]([O-])c1ccccc1/C=C/C=Nn1c(-c2ccccc2)n[nH]c1=S	/	-2	/	15
O=c1c2ccccc2nc(/C=C/c2ccccc2)n1-c1ccc(O)cc1	2	4	4	29
Cn1c(C=O)c(C#Cc2ccccc2)c2ccccc21	/	100*	-1	-3
CN(C)Cc1c(C(=O)NN=Cc2ccco2)nnn1-c1nonc1N	/	0	/	2
CC1CN(c2ccccc2)c2nc3c(c(=O)[nH]c(=O)n3C)n2C1 (configuration not stated)	1	13	3	1
Cc1c(C=NNC(=O)CNc2ccccc2)c2ccccn2c1C(=O)c1ccc(Cl)cc1	/	-28	/	-7
CC1CC(=NNC(=O)c2cccnc2)CC(C)(C)C1 (configuration not stated)	/	0	/	0
